# Assay results reported in the supplement of paper PMC9135407.
# “And” between values parts separate entries of the source, which are not always exact repeats. Equal values may be shown once. Where a name gives a salt, the structure may show the parent alone. Hit rate of the full screen: of about 5,800 compounds, about 620 (11%) showed activity. The sample as a whole holds a higher share of actives than the screen did. A number with no mark means an inactive call.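 Rule for the calls: active = score above a cut-off or among the top three wells of a plate; in these data no inactive exceeds 0.85.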
# Tested on: primary human hepatic stellate cells (donor 1)
# Experiment: scaled lipid accumulation score (0 = DMSO-like, 1 = nortriptyline-like); higher = stronger HSC inactivation (lipid re-accumulation), active = hit call of the paper
# Settings: 48 h
# [1] = library stock concentration: 1 mM
# [2] = library stock concentration: 3.33 mM
# [3] = library stock concentration: 10 mM
# [4] = library stock concentration: 4.7 mM
# [5] = library stock concentration: 80 uM
# [6] = library stock concentration: 400 uM
# [7] = library stock concentration: 2 mM
compound,measurement,setting,value
COC(=O)CCCCCCC1C(O)CC(O)C1CCC(O)C#Cc1ccccc1F (stereo not drawn),scaled lipid accumulation score,[1],≤ 0
NC(=S)NCCC[C@H](N)C(=O)O [L-Thiocitrulline (hydrochloride)],scaled lipid accumulation score,[1],0.048
NC(=S)NCCC[C@H](N)C(=O)O [Thiocitrulline [L-Thiocitrulline]],scaled lipid accumulation score,library stock concentration: 26.1 mM,0.069
Cc1cccc(CC(=O)N2CCc3c2ccc(-c2cn(C)c4ncnc(N)c24)c3F)n1,scaled lipid accumulation score,[2],≤ 0
same,scaled lipid accumulation score,[3],≤ -0.001
CCC(CC)CNc1cc(C(=O)NCCN(C)C)cc(S(=O)(=O)Nc2ccc(OC)cc2)c1,scaled lipid accumulation score,[3],0.996 (active)
CCN(CC)CCNC(=O)c1ccc(NS(C)(=O)=O)cc1 [Sematilide monohydrochloride monohydrate],scaled lipid accumulation score,[3],≤ -0.07
COc1cc(C(=O)NCc2ccc(OCCN(C)C)cc2)cc(OC)c1OC [Trimethobenzamide hydrochloride],scaled lipid accumulation score,,≤ 0
same,scaled lipid accumulation score,[4],0.028
same,scaled lipid accumulation score,[3],≤ 0
"O=c1[nH][nH]c2nnc(-c3c(-c4ccccc4)nn4ccccc34)cc12 [ERK Inhibitor II, Negative Control]",scaled lipid accumulation score,[2],≤ 0
C=CC[N+]1([C@H]2C[C@H]3[C@@H]4CC[C@H]5C[C@H](O)[C@@H](N6CCOCC6)C[C@]5(C)[C@H]4CC[C@]3(C)[C@H]2OC(C)=O)CCCC1 [Rocuronium Bromide],scaled lipid accumulation score,[2],≤ 0
same,scaled lipid accumulation score,[3],≤ 0
COc1ccc(C2(O)OC(=O)C(c3ccc4c(c3)OCO4)=C2Cc2cc(OC)c(OC)c(OC)c2)cc1 (stereo not drawn),scaled lipid accumulation score,[3],0.037
CCCCCCCCCCCC(=O)CC(=O)N[C@H]1CCOC1=O [N-3-oxo-tetradecanoyl-L-Homoserine lactone],scaled lipid accumulation score,[1],≤ 0
CC/C=C\C/C=C\C/C=C\CCCCCCCCCCCC(=O)O [Docosatrienoic acid (22:3 n-3)],scaled lipid accumulation score,[1],≤ -0.021
COc1cccc2c1[C@@H]1CN(CCCCn3c(=O)[nH]c4c(sc5ncc(-c6ccccc6)nc54)c3=O)C[C@@H]1CO2.Cl [Fiduxosin hydrochloride],scaled lipid accumulation score,[3],0.863 (active)
COc1ccc(/C=C/c2ccccc2F)cc1,scaled lipid accumulation score,[1],0.063
C/N=C(/NC#N)NCCSCc1csc(NC(=N)N)n1 [Tiotidine],scaled lipid accumulation score,library stock concentration: 6.4 mM,≤ -0.006
same,scaled lipid accumulation score,[3],0.044
COc1cc2nc(N3CCCN(C)CC3)nc(NC3CCN(Cc4ccccc4)CC3)c2cc1OC.Cl.Cl.Cl.O,scaled lipid accumulation score,[1],0.804 (active)
COc1cc2c(NC3CCN(C(C)C)CC3)nc(C3CCCCC3)nc2cc1OCCCN1CCCC1,scaled lipid accumulation score,[5],≤ 0
same,scaled lipid accumulation score,[6],≤ 0
same,scaled lipid accumulation score,[7],0.354
same,scaled lipid accumulation score,[3],0.14
COc1cc2nc(N3CCCN(C)CC3)nc(NC3CCN(Cc4ccccc4)CC3)c2cc1OC,scaled lipid accumulation score,[5],≤ 0
same,scaled lipid accumulation score,[6],≤ 0
same,scaled lipid accumulation score,[7],0.569
same,scaled lipid accumulation score,[2],0.42
same,scaled lipid accumulation score,[3],0.096 and 0.353 and 0.204
Nc1nccc(-c2c(-c3ccc(F)cc3)ncn2C2CCNCC2)n1,scaled lipid accumulation score,[2],≤ 0
O=S1(=O)c2cccc3cccc(c23)N1CCCN1CCN(c2ccc(F)cc2)CC1 [Fananserin],scaled lipid accumulation score,[3],0.048
CS(=O)(=O)O.N=C(N)SCCc1ccc(OCc2ccc([N+](=O)[O-])cc2)cc1 [KB-R7943 mesylate],scaled lipid accumulation score,[3],0.99 (active)
"N=C(N)SCCc1cccc(CCSC(=N)N)c1 [1,3-PBIT (dihydrobromide)]",scaled lipid accumulation score,[1],≤ 0
"N=C(N)SCCc1ccc(CCSC(=N)N)cc1 [1,4-PBIT (dihydrobromide)]",scaled lipid accumulation score,[1],0.049
C=CCNC(N)=S,scaled lipid accumulation score,[3],≤ 0
C=CCNC(N)=S [Allylthiourea],scaled lipid accumulation score,[2],≤ 0
same,scaled lipid accumulation score,[3],≤ -0.001
CCCCCCCCCCCCCCNC(=O)C1CCCCC1 [N-Cyclohexanecarbonyltetradecylamine],scaled lipid accumulation score,[1],0.008
CC(C)c1noc(N2CCC(COc3ccc(-c4ccc(S(C)(=O)=O)cc4)nc3)CC2)n1,scaled lipid accumulation score,[2],0.019
same,scaled lipid accumulation score,[3],0.16
Oc1cc(O)c(Cl)cn1 [Gimeracil],scaled lipid accumulation score,[2],0.014
same,scaled lipid accumulation score,[3],0.04
CCCSc1ccc2nc(NC(=O)OC)[nH]c2c1 [Albendazole],scaled lipid accumulation score,[3],0.892 (active)
COC(=O)Nc1nc2ccc(SC(C)C)cc2[nH]1 [Methiazole],scaled lipid accumulation score,,≤ 0
CCCSc1ccc2[nH]c(NC(=O)OC)nc2c1 [Albendazole],scaled lipid accumulation score,,0.176
same,scaled lipid accumulation score,[2],≤ 0
same,scaled lipid accumulation score,library stock concentration: 7.5 mM,0.449 and ≤ 0
same,scaled lipid accumulation score,[3],≤ -0.027 and 0.562
"O=P(O)(O)O[C@H]1[C@H](O)[C@@H](O)[C@H](OP(=O)(O)O)[C@@H](OP(=O)(O)O)[C@H]1O [D-myo-Inositol-1,3,4-triphosphate (sodium salt)]",scaled lipid accumulation score,[1],≤ 0
CNCCCC1c2ccccc2C=Cc2ccccc21 [Protryptyline hydrochloride],scaled lipid accumulation score,library stock concentration: 6.7 mM,0.698
CNCCCC1c2ccccc2C=Cc2ccccc21.Cl [Protriptyline hydrochloride],scaled lipid accumulation score,,1.24 (active)
same,scaled lipid accumulation score,[3],0.911 (active)
Nc1nc(OCC2CCCCC2)c2[nH]cnc2n1,scaled lipid accumulation score,[3],≤ -0.055
S=P(N1CC1)(N1CC1)N1CC1 [Thiotepa],scaled lipid accumulation score,[3],≤ -0.027
same,scaled lipid accumulation score,library stock concentration: 10.6 mM,≤ 0
CCCCCCCCCCCCCCCCOCC(CO)OC(C)=O (stereo not drawn) [1-Hexadecyl-2-O-acetyl-glycerol],scaled lipid accumulation score,[1],0.035
CC(C)N1Cc2cc(S(C)(=O)=O)ccc2N(CCN2CC=C(c3c[nH]c4cc(F)ccc34)CC2)S1(=O)=O,scaled lipid accumulation score,[3],0.137
C[C@@]1(C(=O)Nc2ccc(F)nc2)CCCN1c1nc(Nc2cc(C3CC3)n[nH]2)c2cccn2n1,scaled lipid accumulation score,[2],≤ 0
same,scaled lipid accumulation score,[3],0.177
CN1CCC(=C2c3ccccc3CCc3sccc32)CC1 [Pizotifen Malate],scaled lipid accumulation score,[2],0.473
NC(=O)N1c2ccccc2CC(=O)c2ccccc21 [Trileptal],scaled lipid accumulation score,[3],≤ 0
CN1CCC(=C2c3ccccc3CCc3sccc32)CC1 [Pizotifen malate],scaled lipid accumulation score,,0.782
CN1CCC(=C2c3ccccc3CCc3sccc32)CC1.O=C(O)CC(O)C(=O)O [Pizotifen Malate],scaled lipid accumulation score,[3],1.32 (active)
CN1CCC(=C2c3ccccc3CCc3sccc32)CC1.O=C(O)/C=C\C(=O)O [Pizotyline],scaled lipid accumulation score,[3],1.2 (active)
CN1CCC(=C2c3ccccc3CC(=O)c3sccc32)CC1,scaled lipid accumulation score,[3],0.593
CN1CCC(=C2c3ccccc3CC(=O)c3sccc32)CC1 [Ketotifen fumarate],scaled lipid accumulation score,,0.627
same,scaled lipid accumulation score,[4],0.276
same,scaled lipid accumulation score,[3],0.172 and 0.737
CN1CCC(=C2c3ccccc3CC(=O)c3sccc32)CC1 [Ketotifen Fumarate],scaled lipid accumulation score,[2],≤ 0
same,scaled lipid accumulation score,[3],0.576
CN1CCC(=C2c3ccccc3CC(=O)c3sccc32)CC1.O=C(O)/C=C/C(=O)O [Ketotifen fumarate],scaled lipid accumulation score,[3],0.913 (active)
CN1CCC(=C2c3ccccc3CCc3sccc32)CC1 [Pizotyline malate],scaled lipid accumulation score,[4],0.792
NC(=O)N1c2ccccc2CC(=O)c2ccccc21 [Oxcarbazepine],scaled lipid accumulation score,[2],≤ 0
same,scaled lipid accumulation score,library stock concentration: 7.9 mM,≤ 0
same,scaled lipid accumulation score,[3],≤ 0 and ≤ -0.027
C[C@@]12C[C@@]3(O)O[C@@H](O1)[C@]1(COC(=O)c4ccccc4)[C@H]3C[C@@]12O[C@@H]1O[C@H](CO)[C@@H](O)[C@H](O)[C@H]1O [Paeoniflorin],scaled lipid accumulation score,[2],≤ 0
same,scaled lipid accumulation score,[3],≤ 0
COCc1c(C(C)C)nc(C(C)C)c(/C=C/[C@@H](O)C[C@@H](O)CC(=O)O)c1-c1ccc(F)cc1,scaled lipid accumulation score,[3],0.271
COCc1c(C(C)C)nc(C(C)C)c(/C=C/[C@@H](O)C[C@@H](O)CC(=O)O)c1-c1ccc(F)cc1 [Cerivastatin],scaled lipid accumulation score,library stock concentration: 4.4 mM,0.228
CCCOc1ccc(Br)cc1-c1cc(-c2ccc(Cl)cc2)[nH]c1-c1ccncc1,scaled lipid accumulation score,[3],0.006
O=C1NC(=O)c2cc(Nc3ccccc3)c(Nc3ccccc3)cc21,scaled lipid accumulation score,[3],0.353 and 0.003
Cc1cccc(-c2nn3c(c2-c2ccnc4ccc(C(N)=O)cc24)CCC3)n1,scaled lipid accumulation score,[2],0.006
same,scaled lipid accumulation score,[3],≤ 0
O=C(O)CCC/C=C\C[C@@H]1C(=O)C[C@@H](O)[C@@H]1/C=C/[C@@H](O)CC1CCCCC1 [8-iso-16-cyclohexyl-tetranor Prostaglandin E2],scaled lipid accumulation score,[1],≤ 0
O=C(c1cc(Cc2n[nH]c(=O)c3ccccc23)ccc1F)N1CCN(C(=O)C2CC2)CC1,scaled lipid accumulation score,[2],≤ 0
same,scaled lipid accumulation score,[3],≤ 0
CN1CCCC(n2nc(Cc3ccc(Cl)cc3)c3ccccc3c2=O)CC1.Cl (stereo not drawn) [Azelastine HCl],scaled lipid accumulation score,[3],1.09 (active)
O=C(c1cc(Cc2n[nH]c(=O)c3ccccc23)ccc1F)N1CCN(C(=O)C2CC2)CC1 [Olaparib],scaled lipid accumulation score,[5],≤ -0.0005
same,scaled lipid accumulation score,[6],≤ -0.0045
same,scaled lipid accumulation score,[7],≤ -0.0045
same,scaled lipid accumulation score,[3],≤ -0.0045
CN1CCCC(n2nc(Cc3ccc(Cl)cc3)c3ccccc3c2=O)CC1 (stereo not drawn) [Azelastine HCl],scaled lipid accumulation score,[2],0.604
CN1CCCC(n2nc(Cc3ccc(Cl)cc3)c3ccccc3c2=O)CC1 (stereo not drawn),scaled lipid accumulation score,[3],1.21 (active)
COC1CCN(C(=O)c2cc(Cc3n[nH]c(=O)c4ccccc34)ccc2F)CC1,scaled lipid accumulation score,[2],≤ 0
same,scaled lipid accumulation score,[3],≤ -0.001
CN1CCCC(n2nc(Cc3ccc(Cl)cc3)c3ccccc3c2=O)CC1.Cl (stereo not drawn) [Azelastine hydrochloride],scaled lipid accumulation score,library stock concentration: 4.8 mM,0.978 (active)
same,scaled lipid accumulation score,[3],0.992 (active)
